SMILES strings stand for the structures. Inconclusive results are not listed. Values without a mark were called inactive. Activity calls are given as the source filed them. Calls come from the whole dose curve; as a rule, active = well fitted inhibition curve with a large enough effect; inconclusive = small, poorly fitted or top-dose-only effect; inactive = flat fitted curve, though single readings scatter.
% is set by controls: 0 for no effect and ±100 for the full control effect; potency is the fitted concentration of half-maximal effect.

The target of the experiment is Calcium and integrin-binding protein 1 (Homo sapiens) (UniProt Q99828). Put plainly: Primary qHTS for Identification of Calcium Integrin Binding Protein 1 (CIB1) Competitor (AID 1508620).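 For activity change, negative = inhibition: GST tagged CIB1 binding a fluorescein labelled alphaIIb integrin peptide tracer; top concentration of the series differs between compounds.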 Conditions: CIB1-GST / FITC-alphaIIb peptide fluorescence polarization; series mostly up to 114 µM; activity change, negative = inhibition: at the top concentration. In short, it runs like this: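 Fluorescence polarization competition: CIB1-GST (1 uM final) preincubated with compound 15 min at room temperature, then FITC-labeled alphaIIb peptide (100 nM final) added for another 15 min. Polarization read at Ex 480/Em 540.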
Chain of Calcium and integrin-binding protein 1 (Homo sapiens) (Q99828 whole entry, looked up): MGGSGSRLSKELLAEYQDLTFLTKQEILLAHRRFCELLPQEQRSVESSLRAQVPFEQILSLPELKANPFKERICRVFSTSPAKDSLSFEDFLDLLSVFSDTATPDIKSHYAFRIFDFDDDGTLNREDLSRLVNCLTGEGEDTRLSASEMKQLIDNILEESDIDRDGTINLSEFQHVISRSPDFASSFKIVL
In general terms: qHTS replaces the single test concentration by a dilution series.
For `CC(C)c1ccccc1-c1ncc(F)c(NCC2CCN(c3cccnc3)CC2)n1`, the “activity change, negative = inhibition” value was -2.72%.

With `CC(=O)N1CCN(c2ccc(NCc3ccc(C)cc3)cc2)CC1`, the “activity change, negative = inhibition” value is -13%.

For the compound `O=S(=O)(NC1CCN(S(=O)(=O)c2ccc3c(c2)OCCO3)CC1)c1c(F)cccc1F`, the “activity change, negative = inhibition” value was 0.641%.

As for `O=C1CCc2cc(S(=O)(=O)Nc3cccc(B(O)O)c3)ccc2N1`, the “activity change, negative = inhibition” value is -2.25%.

Consider `FC(F)(F)c1ccc(-c2nc(NCc3ccc(-c4ccnc(C(F)(F)F)c4)cc3)c3ccccc3n2)cc1`, for which the “activity change, negative = inhibition” value was 5.6%.

With `O=S(=O)(c1ccc2c(c1)OCCO2)N1CCN(S(=O)(=O)c2cc(F)c(F)cc2F)CC1`, the “activity change, negative = inhibition” value was 5.19%.

Regarding `c1nc(N2CCOCC2)c2cc(-c3ccc4c(c3)OCO4)ccc2n1`, the “activity change, negative = inhibition” value is -2.44%.

With `N#Cc1nc(Nc2cc(F)cc(F)c2)nc(Nc2cc(F)cc(F)c2)n1`, the “activity change, negative = inhibition” value was -10.3%.

Regarding `Cc1cnc(-c2ccccc2OC(C)C)nc1NCc1ccc(-n2ccnn2)cc1`, the “activity change, negative = inhibition” value was -7%.

Regarding `Cc1nnc(-c2cnn(C)c2N)n1Cc1cncn1C`, the “activity change, negative = inhibition” value is 1.68%.

With `C=CCNc1oc(-c2cccc(F)c2)nc1C#N`, the “activity change, negative = inhibition” value is -12.7%.

Regarding `Cc1cccc(-c2csc(N3CCC(C(N)=O)CC3)n2)c1`, the “activity change, negative = inhibition” value was 0.0648%.

Turning to `O=Cc1c(-c2ccccc2)no[n+]1[O-]`, the Potency is 50.1 µM (active).

Regarding `O=C(Cc1nnc(-c2ccncc2)s1)Nc1ccc(F)c(C(F)(F)F)c1`, the “activity change, negative = inhibition” value is 6.46%.

Regarding `COc1ccc(-c2ccc3ncnc(N(C)Cc4csc(C)n4)c3c2)cc1OC`, the “activity change, negative = inhibition” value was -1.4%.

`C(=C\c1cccs1)/c1cccnc1`: the “activity change, negative = inhibition” value was 3.07%.

As to `COc1ccnc(NCc2ccc(O)c3ncccc23)c1`, the “activity change, negative = inhibition” value is 8.74%.

Regarding `Cn1nnnc1Sc1ncnc2scc(-c3cccc(F)c3)c12`, the “activity change, negative = inhibition” value was 0.739%.

As for `Cc1ccnc(NC(=S)N[C@@H]2CCN(c3cccc(C(F)(F)F)c3)C2)c1`, the “activity change, negative = inhibition” value was -14.4%.

`Cc1c(P(=S)(c2ccccc2)c2ccccc2)c2ccccc2n1C(=O)NCc1ccccc1`: the “activity change, negative = inhibition” value is 3.86%.

`Cc1cc(C)nc(NC(=S)N2CCN(c3ccc(F)c(Cl)c3)CC2)c1`: the “activity change, negative = inhibition” value was -14.2%.

In the case of `COc1ccc(C2Nc3ccccc3C(=O)N2Cc2ccco2)cc1COc1c(C)cccc1C` (stereo not drawn), the “activity change, negative = inhibition” value was 0.799%.

`CC(C)(C)c1ccc(C[C@H](C(=O)O)N2C(=O)c3ccc(C(=O)O)cc3C2=O)cc1`: the “activity change, negative = inhibition” value was 1.88%.

Values taken from PubChem BioAssay (NCATS).
